An excerpt weighted towards active compounds, which were near 2.6% of everything screened.
CRFBP-R2 agonist: agonists of CRF-BP/CRF-R2 complex, primary screen, cell-based, HEK293, calcium dye fluorescence, uHTS; calcium dye fluorescence (FLIPR); percent of saturating CRF peptide response; activation, % at 13.2 µM; 350,000 compounds, 0.46% hits; AID 588473, 2011;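 active = activation of at least 50%, plus an integration ratio under a set limit after plate pattern correction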;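 also: plate controls were neutral control wells without compound for no effect and CRF at EC100 for full effect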
Myeloid diff MLP: induction of myeloid progenitor differentiation, primary screen, cell-based, flow cytometry, MLPCN library. calls only at 10 µM. 360,000 compounds, 1% hits. ER-HoxA9 myeloid progenitors, lysozyme-GFP differentiation. AID 624256, 2012;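 active = normalized GFP-positive differentiation at or above the plate's own cutoff, the solvent-only control mean plus 3 SD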;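 also: cells exposed to compound for four days before flow analysis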
CRFBP-R2 block: antagonists of CRF-BP/CRF-R2 complex, primary screen, cell-based, HEK293, calcium dye fluorescence, uHTS; AID 588475, 2011; 350,000 compounds, 0.59% hits; CRF-induced calcium fluorescence; inhibition, % at 11.8 µM;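 active = inhibition of the ligand-induced calcium signal above about 50% at the single tested concentration, limit read from the data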
IDE cell inh: human IDE inhibitors in live cells, primary screen, fluorescence polarization, HEK cells, FAbetaB substrate. FAbetaB cleavage. inhibition, % at 5.59 µM. 320,000 compounds, 0.41% hits;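 active = percent inhibition above the average of all tested compounds plus 3 SD, set per screening campaign, cut at about 16% in these data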;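 also: IDE supplied by intact live HEK cells; FP after avidin binding of uncleaved biotin substrate so inhibition keeps polarization high; 0% = DMSO wells and 100% = 60 µM reference IDE inhibitor Ii1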
Target sequence (P14735 whole entry, looked up): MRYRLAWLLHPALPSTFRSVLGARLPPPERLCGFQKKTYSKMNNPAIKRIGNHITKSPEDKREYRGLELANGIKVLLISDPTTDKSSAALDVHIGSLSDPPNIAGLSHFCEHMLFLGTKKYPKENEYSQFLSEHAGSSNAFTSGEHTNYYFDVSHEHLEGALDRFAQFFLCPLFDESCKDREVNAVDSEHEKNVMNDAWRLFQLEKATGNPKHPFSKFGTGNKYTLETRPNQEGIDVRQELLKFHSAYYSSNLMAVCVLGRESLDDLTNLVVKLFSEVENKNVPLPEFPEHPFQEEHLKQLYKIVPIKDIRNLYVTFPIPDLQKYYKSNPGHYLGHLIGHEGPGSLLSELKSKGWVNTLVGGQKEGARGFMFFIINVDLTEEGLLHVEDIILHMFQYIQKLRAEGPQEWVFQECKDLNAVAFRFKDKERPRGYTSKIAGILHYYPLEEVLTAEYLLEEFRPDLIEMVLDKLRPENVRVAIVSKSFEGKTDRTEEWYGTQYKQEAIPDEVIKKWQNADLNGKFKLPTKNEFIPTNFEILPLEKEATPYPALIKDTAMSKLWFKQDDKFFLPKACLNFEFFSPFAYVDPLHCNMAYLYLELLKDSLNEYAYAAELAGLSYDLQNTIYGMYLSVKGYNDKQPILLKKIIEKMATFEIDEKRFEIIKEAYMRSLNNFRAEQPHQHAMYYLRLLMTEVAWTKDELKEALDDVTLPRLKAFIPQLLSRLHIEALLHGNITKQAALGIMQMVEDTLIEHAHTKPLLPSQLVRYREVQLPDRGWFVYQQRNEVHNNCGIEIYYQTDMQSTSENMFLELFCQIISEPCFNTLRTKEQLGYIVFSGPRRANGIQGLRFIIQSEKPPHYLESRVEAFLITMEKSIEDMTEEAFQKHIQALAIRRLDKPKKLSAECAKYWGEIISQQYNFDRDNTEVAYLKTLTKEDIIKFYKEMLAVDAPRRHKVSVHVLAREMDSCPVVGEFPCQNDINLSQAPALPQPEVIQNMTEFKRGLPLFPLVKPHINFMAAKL
IDE act: human IDE activators in live cells, primary screen, fluorescence polarization, HEK cells, FAbeta-B substrate | AID 493087, 2011 | FAbeta-B cleavage; 0% vehicle, 100% cell-free pure enzyme wells | 340,000 compounds, 0.073% hits | activation, % at 5.96 µM | Insulin-degrading enzyme (Homo sapiens), P14735;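 active = activation above the mean of all tested compounds plus 3 SD, set per screening campaign, cut at about 17% in these data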
TPT1 inhibitor: Candida albicans TPT1 enzyme inhibitors, primary screen, biochemical, fluorescence polarization; recombinant caTPT1, FP RNA substrate dephosphorylation; inhibition, % at 5 µM; tRNA 2'-phosphotransferase TPT1 (Candida albicans SC5314); 300,000 compounds, 0.81% hits;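 active = inhibition above the mean of all tested compounds plus 3 SD, set per screening campaign, cut at about 24% in these data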;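 also: plate controls were DMSO alone for no effect and ferristatin control at 100 nM for full effect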
Myeloid diff CP1: inducers of myeloid progenitor differentiation, confirmation, cell-based, GFP/Mac1 flow cytometry, cherry pick 01 | 2,300 compounds, 2% hits | calls only | ER-HoxA9 myeloid progenitors, GFP/Mac1 double-positive flow | shares compounds with Myeloid diff MLP | AID 651706, 2012;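 active = share of green or green-and-red cells above 9 and 9% in run 1 or 4 and 3% in run 2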
GFP autofluor: counter-screen for myeloid differentiation promoters: compound fluorescence | shares compounds with Myeloid diff MLP | ER-HoxA9 myeloid progenitors, no estrogen, GFP autofluorescence flow cytometry; vehicle wells 0%, positive control 100% | fluorescence response, % (no concentration beside the values) | 2,300 compounds, 7.4% hits;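 active = over 5% cells positive for green fluorescent reporter, or over 2% positive for both it and APC stain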;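 also: range taken on the double positive population between DMSO and positive control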
* = called active by the depositor.

CSc1ccc(/C=c2\s/c(=C\C(=O)C(C)(C)C)n(CC(=O)NCCC3=CCCCC3)c2=O)cc1 was read as CRFBP-R2 agonist 34, Myeloid diff MLP inactive, CRFBP-R2 block -53, IDE cell inh 0, IDE act 5 and TPT1 inhibitor 7.
CCOC(=O)N1CCN(C(=O)c2ccc3c(=O)n(Cc4ccccc4OC)c(=S)[nH]c3c2)CC1 was read as CRFBP-R2 agonist 1, Myeloid diff MLP inactive, CRFBP-R2 block -31, IDE cell inh 2, IDE act 1 and TPT1 inhibitor 0.
Cc1nc2ccc(NC(=O)c3cc([N+](=O)[O-])cc([N+](=O)[O-])c3Cl)cc2s1 was read as CRFBP-R2 agonist 1, Myeloid diff MLP inactive, CRFBP-R2 block 29, IDE cell inh -1, IDE act 4 and TPT1 inhibitor 0.
Screening N#C/C(=C\c1ccc(N2CCOCC2)c([N+](=O)[O-])c1)c1nc2ccccc2[nH]1 returned CRFBP-R2 agonist 0, Myeloid diff MLP inactive, CRFBP-R2 block -37, IDE cell inh 0, IDE act 12 and TPT1 inhibitor 2.
Screening COc1ccc(Cn2nnnc2C(c2cccnc2)N2CCN(c3ccc(O)cc3)CC2)cc1 (stereo not given) returned CRFBP-R2 agonist 2, Myeloid diff MLP inactive, CRFBP-R2 block 2, IDE cell inh 0, IDE act 1, TPT1 inhibitor 2, Myeloid diff CP1 inactive and GFP autofluor 5.
CC[N+](C)(CC)CCC(c1ccccc1)C1CCCCC1 (stereo not given) was read as CRFBP-R2 agonist -1, Myeloid diff MLP inactive, CRFBP-R2 block 8, IDE cell inh 0, IDE act -6, TPT1 inhibitor -1, Myeloid diff CP1 inactive and GFP autofluor 0.
O=C(Nc1ncc(S(=O)(=O)c2ccc([N+](=O)[O-])cc2)s1)c1ccccc1F was read as CRFBP-R2 agonist 57*, Myeloid diff MLP active, CRFBP-R2 block -20, IDE cell inh 0, IDE act 4, TPT1 inhibitor 3, Myeloid diff CP1 inactive and GFP autofluor 1.
CCCCNC(=O)Nc1nnc(C(C)(C)C)s1 was read as CRFBP-R2 agonist -1, Myeloid diff MLP inactive, CRFBP-R2 block -2, IDE cell inh 12, IDE act 6 and TPT1 inhibitor -1.
`CN1C(=O)/C(=C/c2ccc(O)c([N+](=O)[O-])c2)N(C)C1=S` gave CRFBP-R2 agonist 0, Myeloid diff MLP inactive, CRFBP-R2 block 19, IDE cell inh -3, IDE act 11 and TPT1 inhibitor -8.
Screening COc1cc(C(=O)OC(C)C(=O)N2CCCC2)cc2c1OCCO2 (stereo not given) returned CRFBP-R2 agonist -1, Myeloid diff MLP inactive, CRFBP-R2 block -2, IDE cell inh -1, IDE act 3, Myeloid diff CP1 inactive and GFP autofluor 0.
`O=C(COc1ccccc1)Nc1nc2cc3c(cc2s1)OCCO3` gave CRFBP-R2 agonist -2, Myeloid diff MLP inactive, CRFBP-R2 block -9, IDE cell inh 1, IDE act 6, TPT1 inhibitor -2, Myeloid diff CP1 inactive and GFP autofluor 1.
FC(F)(F)c1cccc(Nc2cc(-c3ccccc3)nc3ncnn23)c1 was read as CRFBP-R2 agonist -3, Myeloid diff MLP inactive, CRFBP-R2 block 8, IDE cell inh 5, IDE act 0 and TPT1 inhibitor -3.
For Cc1cc(Cl)c(C)c(S(=O)(=O)N2CCN(C(=O)C3CCCO3)CC2)c1Cl (stereo not given) the results were CRFBP-R2 agonist -1, Myeloid diff MLP active, CRFBP-R2 block 4, IDE cell inh -4, IDE act 2, Myeloid diff CP1 inactive and GFP autofluor 0.
`CCn1c(=NC(=O)CS(=O)(=O)c2ccc(C)cc2)sc2cccc(OC)c21` gave CRFBP-R2 agonist -2, Myeloid diff MLP inactive, CRFBP-R2 block 12, IDE cell inh 5, IDE act 6, TPT1 inhibitor 0, Myeloid diff CP1 inactive and GFP autofluor 0.
For O=C(O)c1cc([N+](=O)[O-])ccc1N1CCCCC1 the results were CRFBP-R2 agonist -3, Myeloid diff MLP inactive, CRFBP-R2 block -3, IDE cell inh -6, IDE act 3 and TPT1 inhibitor 1.
`O=C(Nc1ccc2nc(C3CC3)n(Cc3ccc(F)cc3)c(=O)c2c1)c1ccco1` gave CRFBP-R2 agonist 2, Myeloid diff MLP active, CRFBP-R2 block -17, IDE cell inh -5, IDE act -3, TPT1 inhibitor 0, Myeloid diff CP1 inactive and GFP autofluor 0.
`Cc1cc(C)nc(N/N=C/C2=C(O)CC(c3ccccc3)CC2=O)n1` (stereo not given) gave IDE cell inh -4 and TPT1 inhibitor -1.
Screening CC(C)[C@H](NC(=O)[C@@H]1Cc2c([nH]c3ccccc23)C2c3ccccc3C(=O)N21)C(=O)N1CCC[C@H]1C(=O)O (stereo not given in full) returned Myeloid diff MLP inactive.
For CCNc1cc2n(c(=O)n1)CCc1cc(OC)c(OC)cc1-2 the results were CRFBP-R2 agonist 0, Myeloid diff MLP inactive, CRFBP-R2 block -5, IDE cell inh -1, IDE act 3 and TPT1 inhibitor 3.
Screening O=C(Cc1ccccc1F)Nc1ccc(S(=O)(=O)N2CCCC2)cc1 returned CRFBP-R2 agonist -1, Myeloid diff MLP inactive, CRFBP-R2 block 0, IDE cell inh -2 and IDE act 3.
`O=C(O)COc1ccccc1/C=C1\SC(=O)N(Cc2ccc(F)cc2)C1=O` gave CRFBP-R2 agonist 3, Myeloid diff MLP inactive, CRFBP-R2 block -24, IDE cell inh 0, IDE act -3 and TPT1 inhibitor 0.
For CCOC(=O)N1C(=O)NC(=O)C1c1ccc(OC)cc1 (stereo not given) the results were CRFBP-R2 agonist 0, Myeloid diff MLP inactive, CRFBP-R2 block -8 and IDE act -1.
O=C(c1ccc2c(=O)n3c(nc2c1)CCCCC3)N1CCN(c2ccc(Cl)cc2)CC1 was read as CRFBP-R2 agonist -2, Myeloid diff MLP inactive, CRFBP-R2 block -62, IDE cell inh 2, IDE act -15, TPT1 inhibitor -2, Myeloid diff CP1 inactive and GFP autofluor 0.
Screening O=C(N/C=C/c1ccco1)NCc1ccccc1 returned CRFBP-R2 agonist 3, Myeloid diff MLP inactive, CRFBP-R2 block 4, IDE cell inh -4, IDE act 9 and TPT1 inhibitor 8.
